In PubChem BioAssay (NCATS):
Inconclusive results are not listed. A number with no mark means an inactive call. Active and inactive are the calls of the source. Calls come from the whole dose curve; as a rule, active = well fitted inhibition curve with a large enough effect; inconclusive = small, poorly fitted or top-dose-only effect; inactive = flat fitted curve, though single readings scatter.

Molecular target: Tyrosyl-DNA phosphodiesterase 1 (Homo sapiens) (UniProt Q9NUW8)
Experiment: Confirmation Assay for Inhibitors of Tyrosyl-DNA Phosphodiesterase (TDP1) (AID 489007); note: nearly all actives have a fitted effect of over 40% in size
Conditions: recombinant human TDP1 enzymatic activity, dose-response
How it was run: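 Tdp1 1 nM + cpd, 15 min RT; add biotin/phosphotyrosine-FITC oligo 15 nM, 5 min RT; add AS donor/acceptor beads 10 ug/ml, 10 min RT; read AlphaScreen. No-enzyme wells = max signal.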
Potency is the fitted concentration of half-maximal effect.

Tyrosyl-DNA phosphodiesterase 1 (Homo sapiens), sequence (Q9NUW8 whole entry, looked up): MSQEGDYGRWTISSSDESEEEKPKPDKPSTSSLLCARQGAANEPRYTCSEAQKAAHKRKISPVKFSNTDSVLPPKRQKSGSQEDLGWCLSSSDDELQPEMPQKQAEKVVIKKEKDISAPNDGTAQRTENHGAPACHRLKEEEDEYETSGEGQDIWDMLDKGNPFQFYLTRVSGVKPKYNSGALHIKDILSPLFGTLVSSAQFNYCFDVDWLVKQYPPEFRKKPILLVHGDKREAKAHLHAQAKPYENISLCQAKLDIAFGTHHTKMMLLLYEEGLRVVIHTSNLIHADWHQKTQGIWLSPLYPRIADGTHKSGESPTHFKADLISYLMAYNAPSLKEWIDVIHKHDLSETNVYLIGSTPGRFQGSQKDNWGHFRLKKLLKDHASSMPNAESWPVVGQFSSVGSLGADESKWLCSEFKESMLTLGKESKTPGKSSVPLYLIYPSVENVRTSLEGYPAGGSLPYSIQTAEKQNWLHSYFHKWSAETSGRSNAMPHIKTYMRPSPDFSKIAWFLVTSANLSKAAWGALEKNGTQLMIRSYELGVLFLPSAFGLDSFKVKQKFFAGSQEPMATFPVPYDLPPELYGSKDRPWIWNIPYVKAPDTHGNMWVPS

Compound	Potency
Cc1nc(S/C(=C\c2ccc(-c3ccc(C(=O)O)c(Cl)c3)o2)C(=O)O)n[nH]1	3.55 µM (active)
CS(=O)(=O)C1=NSC2=NC(=O)/C(=C\c3cccn3-c3ccc(Cl)cc3)C(=N)N21	5.01 µM (active)
CCN(CC)C(=O)CC(c1ccc(OC)cc1)c1c(OC)cc(OC)c2c(-c3ccccc3)cc(=O)oc12 (stereo not drawn)	2.24 µM (active)
